Assay results reported in PubChem BioAssay AID1851 (National Center for Advancing Translational Sciences (NCATS), 2009).
The whole screen tested about 16,000 compounds, of which about 5,700 (36%) were called active. About 24% were inconclusive and are not listed. Calls come from the whole dose curve; as a rule, active = well fitted curve in the direction sought with a large enough effect; inconclusive = small, poorly fitted or top-dose-only effect, or effect the other way; inactive = no such curve, though single readings can be large or run the other way. This is one part of the list.

Biological target: Cytochrome P450 1A2 (Homo sapiens) (UniProt P05177)
Sequence (P05177 whole entry, looked up): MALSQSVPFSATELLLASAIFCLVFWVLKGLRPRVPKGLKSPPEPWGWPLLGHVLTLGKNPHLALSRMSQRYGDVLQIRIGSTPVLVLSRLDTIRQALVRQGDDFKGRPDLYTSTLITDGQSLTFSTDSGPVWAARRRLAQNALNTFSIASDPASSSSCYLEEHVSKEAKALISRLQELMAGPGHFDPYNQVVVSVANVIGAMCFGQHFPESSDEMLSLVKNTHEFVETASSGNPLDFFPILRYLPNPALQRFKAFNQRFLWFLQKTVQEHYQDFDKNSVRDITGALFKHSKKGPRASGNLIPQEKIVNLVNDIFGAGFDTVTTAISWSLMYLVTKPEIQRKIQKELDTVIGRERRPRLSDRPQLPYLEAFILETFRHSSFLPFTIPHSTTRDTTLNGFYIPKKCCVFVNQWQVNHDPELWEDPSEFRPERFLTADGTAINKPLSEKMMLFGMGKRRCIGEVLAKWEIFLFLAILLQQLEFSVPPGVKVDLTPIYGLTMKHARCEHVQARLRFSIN
Assay: Cytochrome panel assay with activity outcomes
Conditions: recombinant CYP, pro-luciferin dealkylation, luminescence, p450-cyp1a2; series mostly up to 57.1 µM; activity, negative = inhibition: at the top concentration
% is set by controls: 0 for no effect and ±100 for the full control effect.

activity, negative = inhibition, inactive:
C=CC[C@@H]1C=C[C@H](Oc2ccc(C)cc2)[C@H](COC(=O)NCc2cccc3ccccc23)O1 -8.02% [at 11.4 µM]
Cc1ccc(CS(=O)(=O)CCC(=O)NCCCOC(C)C)cc1 -27.3%
CN(C)CCSCCO -14.3% [at 2.29 µM]
O=C(COc1ccc(Cl)cc1)Nc1ccc(N2CCN(C(=O)c3ccco3)CC2)cc1 8.86%
c1ccc([C@H](CCN2CCCC2)c2ccccn2)cc1 -14.8% [at 11.4 µM]
COc1cccc([C@@H]2Oc3ccc(OC)cc3/C(=N/O[C@@H](C)c3cn([C@H]4COC[C@H]4O)nn3)[C@@H]2O)c1 8.26% [at 11.4 µM]
CS(=O)(=O)N1CCC2(CCN(Cc3ccncc3)CC2)CC1 7%
O=C(Nc1cccc(F)c1)N1CCCC2(CCN(S(=O)(=O)c3ccccc3)CC2)C1 -20%
CCC1(C)CC(CCNS(=O)(=O)c2ccc(C)cc2)(c2ccc(C)cc2)CCO1 (centres undefined) -17.8%
C/C(CCN1CCc2nc(-c3ccccc3)c(-c3ccccc3)cc2C1)=N\O[C@@H](C)c1cc(-c2c(C)cc(C)cc2C)no1 9.44% [at 11.4 µM]
O=c1[nH]c(=O)n([C@@H]2C[C@H](O)[C@H](CO)O2)cc1I 10.8% [at 25.6 µM]
O=C(OC(C(=O)O)C(OC(=O)c1ccccc1)C(=O)NCc1ccccc1)c1ccccc1 (centres undefined) 5%
CCOC(=O)N1CCC(NS(=O)(=O)c2ccc3c(c2)C(C)(C)C(=O)N3C)CC1 14%
COCC(=O)N1CCC2(CC1)CCN(C(=O)Nc1cccc(C#N)c1)CC2 -10.7%
NC(=O)c1ccc(NC(=O)C2CCCO2)cc1 (centres undefined) -0.873%
O=C1C(O)=C(O)C(=O)C(O)=C1O -3.27% [at 25.6 µM]
O=C(O)C[C@H](Cc1ccc2c(c1)OCO2)C(=O)O -20% [at 11.4 µM]
CNc1ncncc1-c1ccccc1C(F)(F)F -17.8%
O=C(N/N=C1/C[C@@H](O)[C@@H](O)[C@@H]2[C@@H]3C(=O)N(Cc4ccccc4)C(=O)[C@H]3CC[C@@H]12)OCc1ccccc1 -5.8% [at 11.4 µM]
Cc1cccc(OCCCC(=O)Nc2ccc(N3CCCCC3)cc2)c1 -15.4%
COC(=O)C/C=C\[C@@H](C)[C@@H](/C=N\O[C@@H](C)c1cc(-c2c(C)cc(C)cc2C)no1)NS(=O)(=O)c1ccc(C)cc1 4.06% [at 11.4 µM]
COC(=O)C/C=C\[C@@H](C)[C@@H](/C=N\OC[C@@H](C)[C@H](OCc1ccccc1)C(C)C)OC -0.613% [at 11.4 µM]
CCC1Oc2ccccc2N(CC(=O)NCCCN2CCCCC2C)C1=O (centres undefined) -4.11%
Cc1ccc(-c2c(C)sc(NC(=O)C3C4CCC(O4)C3C(=O)O)c2C(=O)OC(C)C)cc1 (centres undefined) -13.6%
COc1ccc(NC(=O)N2CC3(CCN(C(C)=O)CC3)C2)cc1 -1.08%
COc1ccc(Nc2ncc3nc(-c4cccs4)c(=O)n(Cc4cccc(OC)c4)c3n2)cc1 -8.5%
COC(=O)CC[C@@H](C)[C@H]1CC[C@H]2[C@H]3CC[C@H]4C[C@@H]5CC[C@@]4(C)C3(O5)[C@@H](Br)[C@@H](Br)[C@@]12C -8.93% [at 11.4 µM]
O=C(O)[C@@H]1[C@@H](C(=O)NCc2ccccn2)[C@@H]2C=C[C@@H]1O2 -0.104% [at 2.29 µM]
Cc1ccc(NC(=O)CCC(=O)NNC(=O)c2cccs2)c(C)c1 -14.3%
Nc1ncnc2nn([C@H]3O[C@@H](CO)[C@@H](O)[C@H]3O)nc12 -11.4% [at 11.4 µM]
C/C(CCN1CCc2nc(-c3ccccc3)c(-c3ccccc3)cc2C1)=N\O[C@@H](C)c1cn([C@@H]2COC[C@@H]2O)nn1 -3.92% [at 11.4 µM]
Cn1cc(C(=O)c2cccc(Cl)c2Cl)cc1C(=O)O 4.13%
Cn1cccc1C(=O)N1CCC2(CCCN(Cc3ccccc3)C2)CC1 -2.19%

AC50, inactive:
COc1ccc([C@H]2Sc3ccccc3N(CCN(C)C)C(=O)[C@H]2OC(C)=O)cc1
C1COC(NC(C2CC2)C2CC2)=N1

AC50, active:
C(=N\N(c1ccccc1)c1ccccc1)/c1ccc2c(c1)OCO2 2 µM
COc1ccccc1-c1cc(C(F)(F)F)nc(S(=O)(=O)CCCC(=O)NC(C)C)n1 2 µM
Cc1ccc(-c2nc(-c3nccc4ccccc34)oc2-c2ccccc2)cc1 2.51 µM
O=C(CSc1ccc(Cl)cc1)Nc1cccc(NC(=O)c2ccco2)c1 2 µM
Cc1cc(C=O)c(C)n1-c1ccc(N2CCCCC2)c([N+](=O)[O-])c1 14.1 µM
c1ccc(-c2nnc(SCCC3OCCCO3)o2)cc1 1.78 µM
Cc1nc(N/N=C/c2ccccc2)nc(N(C)c2ccccc2)c1[N+](=O)[O-] 1.58 µM
Cc1[nH]nc(-c2ccc(O)cc2O)c1-c1ccc(Cl)cc1 2.24 µM
COc1cccc(-c2cncnc2NCc2ccccc2)c1 5.01 µM
COc1cccc(N=c2oc3c(C)ncc(CO)c3cc2C(N)=O)c1 4.47 µM
COc1ccccc1CNc1ncnc2ccc(-c3cccnc3)cc12 0.316 µM
C=CCNC(=S)Nc1ccc2nc(C)c(C)nc2c1 4.47 µM
Cc1cc(O)c(/C=N/Nc2cccc(Cl)c2)c(=O)o1 2.24 µM
Cc1nc2cnc(Oc3cccc(Cl)c3)nc2n(C2CC2)c1=O 6.31 µM
O=[N+]([O-])/C=C/c1cn(Cc2ccccc2)c2ccccc12 3.55 µM
COc1ccccc1CNc1ncncc1-c1cccnc1 0.794 µM
Cc1cnc(CNc2ccnc(-c3cccc(C#N)c3)n2)cn1 1.26 µM
O=C(Nc1ccnc(-c2cccnc2)n1)c1cccc(Cl)c1Cl 0.562 µM
O=C(Nc1nc2ccc(F)cc2s1)C1CCCO1 (centres undefined) 4.47 µM
C#C[C@]1(O)CC[C@@H]2[C@H]3CCc4cc(OC)ccc4[C@@H]3CC[C@@]21C 0.501 µM
CN(C)c1ncc2nc(-c3ccccc3)c(=O)n(CCc3ccccc3)c2n1 20 µM
COc1ccc2oc(C(=O)c3ccccc3)c(N)c2c1 1.26 µM
CC(=O)Nc1ccc2c(c1)OCCO2 10 µM
COc1ccc(C(=O)NCC(=O)OCc2cccc(Br)c2)cc1 6.31 µM
